In PubChem BioAssay (NCATS):
Records with an inconclusive call do not appear. The source made the active and inactive calls. Unless noted, the call rests on the fitted dose curve; in most records, active means well fitted curve in the direction sought with a large enough effect; inconclusive means small, poorly fitted or top-dose-only effect, or another doubt; inactive means no such curve, though single readings can be large; an effect the other way counts as inactive or inconclusive.

Columns and labels:
[1] = Cell Viability - Jurkat (AID 426;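 active means dose-dependent loss of cell ATP signal giving a full or clear fitted curve, ranked by lower potency value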; further: potency means the concentration at half of the fitted maximal effect); conditions: qHTS
Outline: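 Cytotoxicity taken as drop in cellular ATP (CellTiter-Glo luminescence, 20 min room temperature) after 40 hr, 37C treatment of 5000 Jurkat Clone E6-1 cells per well; concentration-response fitted with Hill equation for AC50.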

[2] = Cell Viability - Hek293 (AID 427;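 active means compounds whose dose-response curve shows a full or clear partial loss of cell viability, called from curve shape rather than a numeric limit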;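 further: potency means the concentration at half of the fitted maximal effect; cells exposed to compound for 40 hours at 37 °C before reading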); conditions: qHTS
Outline: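 HEK293 cells in complete medium were exposed to compound for 40 hr at 37 °C, then cellular ATP was read by CellTiter-Glo luminescence. Data were normalized to DMSO (basal) and 100 uM tamoxifen (100% inhibition), and AC50 came from Hill fits.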

[3] = Cell Viability - HepG2 (AID 433; calls by dose curve;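 further: potency means the concentration at half of the fitted maximal effect; potency for ATP loss meaning cytotoxicity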); conditions: qHTS
Outline: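 HepG2 cells, 1500 per well, treated 40 hr at 37 °C in complete medium; viability from intracellular ATP by CellTiter-Glo luminescence. Normalized to DMSO and 100 uM tamoxifen; AC50 from Hill fit of qHTS concentration-response.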

[4] = Cell Viability - MRC5 (AID 434; calls by dose curve;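 further: potency means the concentration at half of the fitted maximal effect; potency reflects cytotoxicity seen as loss of intracellular ATP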); conditions: MRC5 lung fibroblast viability, qHTS
Outline: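 ATP luminescence read-out (CellTiter-Glo, 20 min RT) after 40 hr, 37 °C compound exposure of 1500 MRC5 cells/well. Data normalized to DMSO (basal) and 100 uM tamoxifen (100% inhibition); AC50 from standard Hill equation.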

[5] = Cell Viability - SK-N-SH (AID 435; calls by dose curve; further: potency means the concentration at half of the fitted maximal effect); conditions: SK-N-SH neuroblastoma cell viability qHTS
Outline: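 SK-N-SH neuroblastoma cells (1500/well) treated 40 h at 37 °C in complete medium; viability read as cellular ATP by CellTiter-Glo luminescence. Normalized to DMSO and 100 uM tamoxifen; AC50 from Hill fits of qHTS concentration-response.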

[6] = Cell Viability - N2a (AID 540); conditions: N2a mouse neuroblastoma cell viability; at 92.2 µM (top of the series);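 further: plate controls were DMSO alone for no effect and tamoxifen control for full effect; nearly all actives have a fitted effect of over 45% in size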
Outline: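 CellTiter-Glo ATP luminescence, read 20 min after reagent at room temperature, reported viability following 40 h compound treatment at 37 °C. N2a mouse neuroblastoma cells seeded 1500/well; Hill equation gave AC50.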

[7] = Cell Viability - HUV-EC-C (AID 542); further: on the % scale 0 is the no-effect control and ±100 the full control effect; nearly all actives have a fitted effect of over 35% in size
Outline: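 CellTiter-Glo luminescence measured ATP loss in HUV-EC-C cells (1000/well) after 40 hr compound exposure at 37 °C, in complete culture medium. Concentration-response data were Hill-fitted to give AC50.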

[8] = Cell Viability - H-4-II-E (AID 543); further: on the % scale 0 is the no-effect control and ±100 the full control effect; nearly all actives have a fitted effect of over 35% in size
Outline: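 CellTiter-Glo luminescence (intracellular ATP) measured after 40 h compound exposure at 37 °C in H-4-II-E rat hepatoma cells seeded at 1500/well. Values are AC50s fitted with the standard Hill equation.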

[9] = Cell Viability - SH-SY5Y (AID 544);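 further: 0% = DMSO alone and -100% = 100 µM tamoxifen; nearly all actives have a fitted effect of over 55% in size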
Outline: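 Cytotoxicity measured via ATP-dependent luciferase luminescence (CellTiter-Glo) following 40 h, 37 °C exposure of 1500 SH-SY5Y cells per well. Concentration-response data were fitted with the standard Hill equation to give AC50.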

[10] = Cell Viability - Renal Proximal Tubule (AID 545);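 further: 0% = DMSO only and -100% = 100 µM tamoxifen; nearly all actives have a fitted effect of over 40% in size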
Outline: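 Rat renal proximal tubule primary cells, 1000/well, exposed to compounds for 40 hr at 37 °C in complete medium; cellular ATP read by CellTiter-Glo luminescence. AC50 from concentration-response fitted with standard Hill equation.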

[11] = Cell Viability - Mesenchymal (AID 546);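 further: cells exposed to compound for 40 hours before reading; 0% = DMSO only and -100% = 100 µM tamoxifen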
Outline: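 Human renal mesenchymal cells (glomerulus-derived), 1000 cells/well, 5 hr 37 °C pre-incubation; compound 40 hr, 37 °C; CellTiter-Glo, 20 min RT; luminescence; AC50 via Hill equation.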

[12] = Cellular Toxicity (caspase-3) HepG2 (AID 654);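 further: cells exposed to compound for 16 hours before reading; 0% = DMSO alone and 100% = caspase signal from 100 µM tamoxifen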
Outline: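 Caspase 3/7 activation is measured as a luminescence increase (aminoluciferin substrate) after 16 h compound exposure of human hepatocarcinoma HepG2 cells. AC50 values are Hill fits, scaled between DMSO baseline and 100 uM tamoxifen stimulation.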

[13] = Cellular Toxicity (caspase-3) Jurkat (AID 655);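 further: cells exposed to compound for 16 h at 37 °C before reading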
Outline: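 Jurkat cells (5000/well) in complete medium exposed 16 h at 37 C; caspase-3/7 activity read by Caspase-Glo luminescence after 20 min at room temperature. Normalized to DMSO and 100 uM tamoxifen; AC50 from Hill fits.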

[14] = Cellular Toxicity (caspase-3) HUV-EC-C (AID 656);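 further: 0% = DMSO basal and 100% = 100 µM tamoxifen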
Outline: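 HUV-EC-C cells (1000/well) in complete medium, compound-treated 16 h at 37 °C; caspase-3/7 activity read by Caspase-Glo 3/7 luminescence. Normalized to DMSO (basal) and 100 uM tamoxifen (100%); AC50 from Hill-equation concentration-response fits.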

[15] = Cellular Toxicity (caspase-3) SHSY5Y (AID 657)
Outline: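 SH-SY5Y human neuroblastoma cells, 1500/well, exposed to compound for 16 hours at 37 °C in complete medium. Caspase-3/7 activity read by Caspase-Glo luminescence after 1 hr at room temperature, normalized to DMSO and 10 uM staurosporine; AC50 from Hill fit.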

[16] = Cellular Toxicity (caspase-3) BJ (AID 658);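 further: 0% = DMSO basal and 100% = 10 µM staurosporine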
Outline: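 qHTS, BJ fibroblasts, 1000 cells/well; 5 hr preincubation, 16 hr compound, 37 °C; Caspase-Glo 3/7 reagent, 1 hr RT; luminescence. DMSO = 0%, 10 uM staurosporine = 100%. Hill-equation AC50.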

[17] = Cellular Toxicity (caspase-3) MRC-5 (AID 659);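 further: 0% = DMSO basal and 100% = 10 µM staurosporine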
Outline: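 MRC-5 fibroblasts, 1500/well; 16 h cpd, 37 °C; Caspase-Glo 3/7, 1 h RT; lumi read. Norm: DMSO = 0%, 10 uM staurosporine = 100%. Hill-fit AC50 from qHTS conc-response.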

[18] = Cellular Toxicity (caspase-3) Mesangial (AID 660);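 further: cells exposed to compound for 16 h before the caspase read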
Outline: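 Caspase 3/7 activation measured by Caspase-Glo 3/7 luminescence (20 min, room temperature) following 16 h exposure of mesangial cells (1000/well); AC50 from Hill-equation fit, normalized to DMSO and 100 uM tamoxifen.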

[19] = Cellular Toxicity (caspase-3) SK-N-SH (AID 661);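 further: 0% = DMSO basal and 100% = 10 µM staurosporine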
Outline: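 Caspase 3/7 activation was read by luminogenic substrate cleavage after 16 hour treatment of SK-N-SH cells. Signal was scaled between DMSO and 10 uM staurosporine, and concentration-response data were fitted with the Hill equation for AC50.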

[20] = Cellular Toxicity (caspase-3) H-4-II-E (AID 663);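 further: cells exposed to compound for 16 hr before readout; 0% = DMSO basal and 100% = 100 µM tamoxifen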
Outline: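 H-4-II-E rat hepatoma, 1500 cells/well, 5 hr settle at 37 °C; compound 16 hr, 37 °C, complete medium; Caspase-Glo 3/7, 20 min RT; luminescence. DMSO = 0%, 100 uM tamoxifen = 100%; Hill-equation AC50.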

[21] = Cellular Toxicity (caspase-3) Hek293 (AID 664);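 further: cells exposed to compound for 16 h at 37 °C before readout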
Outline: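 Concentration-response qHTS: caspase 3/7 activation measured by luminescent aminoluciferin substrate cleavage after 16 h compound exposure of Hek 293 cells. AC50 from Hill equation, with DMSO as basal and 100 uM tamoxifen as 100%.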

[22] = Cellular Toxicity (caspase-3) N2a (AID 665);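 further: compound exposure lasted 16 h at 37 °C before readout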
Outline: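 Caspase-3/7 activation measured as luminescence from Caspase-Glo reagent (1 h, room temperature) after 16 h compound exposure of mouse N2a cells. AC50 values from Hill-equation concentration-response, scaled between DMSO and 10 uM staurosporine.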

[23] = Cellular Toxicity (caspase-3) NIH 3T3 (AID 666);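 further: caspase signal read after 16 h compound exposure; 0% = DMSO basal and 100% = 100 µM tamoxifen stimulation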
Outline: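 Caspase-Glo 3/7 luminescence reported caspase activation in 1000 NIH 3T3 cells/well after 16 h compound exposure at 37 C. DMSO set basal and 100 uM tamoxifen set 100% stimulation; concentration-response modeled with the Hill equation for AC50.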

[24] = Cellular Toxicity (caspase-3) Renal Proximal Tubule (AID 667);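 further: cells exposed to compound for 16 hours at 37 °C before detection; 0% = DMSO basal and 100% = 10 µM staurosporine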
Outline: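 Freshly isolated primary rat kidney proximal tubule cells, 1000/well, treated 16 hr at 37 °C, then Caspase-Glo 3/7 luminescence after 1 hr. Normalized to DMSO and 10 uM staurosporine; AC50 from Hill fit.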

[25] = target: Cytochrome P450 3A4 (Homo sapiens) (UniProt P08684); experiment: qHTS Assay for Inhibitors and Substrates of Cytochrome P450 3A4 (AID 884); further: on the % scale 0 is the no-effect control and ±100 the full control effect; nearly all actives have a fitted effect of over 50% in size
Outline: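 Luminescent readout of luciferin produced by CYP3A4 (20 nM) dealkylation of Luciferin-PPXE, 25 uM (its KM). NADPH-driven reaction ran 60 min at RT after 10 min compound preincubation; data scaled to 57 uM ketoconazole as 100% inhibition.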

[26] = Cell Viability - LYMP2-001 (AID 921);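 further: 0% = DMSO only and full inhibition = tetraoctylammonium bromide control wells; nearly all actives have a fitted effect of over 70% in size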
Outline: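 Human lymphoblastoid LYMP2-001 cells, 2500 per well, in complete medium, treated 24 h at 37 C. Viability from cellular ATP by CellTiter-Glo luminescence; AC50 from Hill-equation fits of qHTS concentration-response.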

[27] = MultiTox-Fluor Cytotoxicity Assay - LYMP1-001 - Dead Cells (AID 946);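 further: 0% = DMSO and 100% = tetraoctylammonium bromide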
Outline: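 LYMP1-001 lymphoblastoid cells (2500/well) treated 16 h at 37 C. Dead-cell protease cleavage of bis-AAF-R110 read at Ex/Em 485/520. Normalized to DMSO and 15 uM tetraoctylammonium bromide; AC50 from Hill fits.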

[28] = MultiTox-Fluor Cytotoxicity Assay - LYMP1-001 - Live Cells (AID 947);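 further: 0% = DMSO only and full inhibition = tetraoctylammonium bromide control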
[29] = Cell Viability - LYMP1-002 - Assay at 16 hr (AID 948);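 further: 0% = DMSO alone and full effect = 92 µM tetraoctylammonium bromide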
Outline: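 LYMP1-002 human lymphoblastoid cells, 2500/well, were treated with compounds for 16 hr at 37 C in complete medium. Viability was read as intracellular ATP by CellTiter-Glo luminescence, and AC50 was derived from a Hill fit to concentration-response data.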

[30] = MultiTox-Fluor Cytotoxicity Assay - LYMP1-003 - Dead Cells (AID 961);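 further: 0% = DMSO and 100% = tetraoctylammonium bromide; nearly all actives have a fitted effect of over 70% in size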
Outline: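 LYMP1-003 human lymphoblastoid cells (2500/well) exposed to compound 16 h at 37 C in complete medium; dead-cell protease read with bis-AAF-R110 fluorescence (Ex/Em 485/520) after 60 min at room temperature. Normalized to DMSO and 15 uM tetraoctylammonium bromide; AC50 from Hill fit.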

[31] = MultiTox-Fluor Cytotoxicity Assay - LYMP1-003 - Live Cells (AID 962);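 further: 0% = DMSO only and full loss = 92 µM tetraoctylammonium bromide; cytotoxic hits lower the live-cell protease signal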
Outline: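 Live-cell protease activity (GF-AFC substrate, 405/510 nm, 60 min at room temperature) after 16 h, 37 C compound exposure of human lymphoblastoid LYMP1-003 cells; concentration-response fitted to the Hill equation for AC50.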

[32] = Cell Viability - LYMP1-003 - Assay at 24 hr (AID 963);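 further: plate controls were DMSO only for no effect and tetraoctylammonium bromide positive control for full effect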
Outline: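 Concentration-response qHTS: ATP loss measured by CellTiter-Glo luminescence after 24 h compound exposure at 37 C. Cells were LYMP1-003 human lymphoblastoid, 2500 per well. AC50 derived via standard Hill equation modeling.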

[33] = Cell Viability - LYMP1-003 - Assay at 40 hr (AID 964); further: on the % scale 0 is the no-effect control and ±100 the full control effect; nearly all actives have a fitted effect of over 60% in size
Outline: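 Viability is taken as cellular ATP, read by CellTiter-Glo luminescence after 40 h of compound exposure at 37 C. Cells: human lymphoblastoid line LYMP1-003 at 2500/well; AC50 values derived by Hill-equation fitting of concentration-response data.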

[34] = Cell Viability - LYMP2-003 (AID 965);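 further: cells exposed to compounds for 24 h before reading; 0% = DMSO only and full effect = 92 µM tetraoctylammonium bromide; nearly all actives have a fitted effect of over 50% in size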
Outline: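 Human lymphoblastoid LYMP2-003 cells, 2500/well, exposed to compounds for 24 h at 37 C in complete medium. Viability read as intracellular ATP by CellTiter-Glo luminescence; AC50 from Hill-equation fits of qHTS concentration-response data.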

[35] = Cell Viability - LYMP2-004 (AID 966);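 further: plate controls were DMSO only for no effect and tetraoctylammonium bromide control for full effect; nearly all actives have a fitted effect of over 65% in size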
Outline: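 AC50 values come from Hill modelling of concentration-dependent loss of intracellular ATP, measured by CellTiter-Glo luminescence. Human LYMP2-004 lymphoblastoid cells (2500/well) were exposed to compound for 24 h at 37 C.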

[36] = Cell Viability - LYMP2-009 (AID 968);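 further: 0% = DMSO alone and the full-kill end = tetraoctylammonium bromide at 92 µM; nearly all actives have a fitted effect of over 55% in size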
[37] = Cell Viability - LYMP2-011 (AID 969);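 further: 0% = DMSO only and full inhibition = 92 µM tetraoctylammonium bromide; nearly all actives have a fitted effect of over 60% in size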
Outline: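 Cytotoxicity qHTS with ATP content as read-out: lymphoblastoid cells (2500/well) exposed to compound for 24 h at 37 C, then luciferase luminescence measured. Concentration-response data fitted with the standard Hill equation to give AC50.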

[38] = Cell Viability - LYMP2-013 (AID 970);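 further: 0% = DMSO only and full inhibition = tetraoctylammonium bromide control; nearly all actives have a fitted effect of over 55% in size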
Outline: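 qHTS cytotoxicity: ATP-dependent luminescence (CellTiter-Glo, 30 min room temperature) read after 24 h compound exposure at 37 C of 2500 LYMP2-013 lymphoblastoid cells per well. Concentration-response fitted with Hill equation to give AC50.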

[39] = Cell Viability - LYMP2-015 (AID 971)
Outline: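 Cytotoxicity readout: decrease in intracellular ATP (CellTiter-Glo luminescence) in 2500 LYMP2-015 lymphoblastoid cells/well after 24 h compound exposure at 37 C. Concentration-response data fitted with the standard Hill equation to give AC50.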

[40] = Cell Viability - LYMP2-017 (AID 972)
Outline: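 CellTiter-Glo luminescence (cellular ATP, 30 min RT) measured cytotoxicity after 24 hr compound treatment at 37 C. Cells were a human lymphoblastoid line, LYMP2-017, plated at 2500/well and incubated 5 hr first; concentration-response fitted with Hill equation for AC50.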

[41] = Cell Viability - LYMP2-019 (AID 973)
Outline: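 AC50 values come from Hill-equation fits of luminescent intracellular ATP (CellTiter-Glo, 30 min, room temperature) following 24 h compound exposure at 37 C. Cells: LYMP2-019 lymphoblastoid line, 2500 per well, in complete culture medium.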

[42] = Cell Viability - LYMP2-021 (AID 974)
Outline: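 AC50 values come from Hill-equation fits to CellTiter-Glo luminescence (ATP content), read after 24 hour compound exposure at 37 C of 2500 LYMP2-021 lymphoblastoid cells/well; tetraoctylammonium bromide as positive control.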

[43] = Cell Viability - LYMP2-023 (AID 975)
Outline: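 Intracellular ATP, read by CellTiter-Glo luminescence, reports viability after 24 hr compound exposure at 37 C. 2500 lymphoblastoid cells/well (LYMP2-023) seeded 5 hr beforehand; Hill fits give AC50; positive control tetraoctylammonium bromide.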

[44] = Cell Viability - LYMP2-025 (AID 976)
Outline: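 Cytotoxicity read as loss of intracellular ATP (luciferase luminescence) after 24 h compound treatment at 37 C. Uses LYMP2-025 lymphoblastoid cells in 1536-well format; Hill-equation modelling gives AC50; tetraoctylammonium bromide as positive control.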

Chain of Cytochrome P450 3A4 (Homo sapiens) (P08684 whole entry, looked up): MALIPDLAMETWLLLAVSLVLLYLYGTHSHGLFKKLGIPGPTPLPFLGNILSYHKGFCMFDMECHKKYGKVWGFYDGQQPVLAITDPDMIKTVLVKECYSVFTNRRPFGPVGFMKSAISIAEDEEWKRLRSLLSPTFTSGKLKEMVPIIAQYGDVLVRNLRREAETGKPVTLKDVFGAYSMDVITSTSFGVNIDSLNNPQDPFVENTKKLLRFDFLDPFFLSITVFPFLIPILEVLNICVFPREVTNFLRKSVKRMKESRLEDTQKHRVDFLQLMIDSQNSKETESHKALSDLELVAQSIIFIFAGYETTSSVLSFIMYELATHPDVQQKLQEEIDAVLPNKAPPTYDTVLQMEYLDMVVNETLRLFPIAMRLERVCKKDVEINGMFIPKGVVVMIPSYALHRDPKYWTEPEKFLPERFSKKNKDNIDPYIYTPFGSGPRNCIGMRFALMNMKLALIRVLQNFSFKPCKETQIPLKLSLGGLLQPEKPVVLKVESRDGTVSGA

O=Cc1ccccc1
inactive: Potency [1] > 92 µM | Potency [2] > 92 µM | Potency [3] > 92 µM | Potency [4] > 92 µM | Potency [5] > 92 µM | activity change, negative = cytotoxicity [6] 6.11% | outcome [7] | outcome [8] | outcome [9] | outcome [10] | outcome [11] | outcome [12] | outcome [13] | outcome [14] | outcome [15] | outcome [16] | outcome [17] | outcome [18] | outcome [19] | outcome [20] | outcome [21] | outcome [22] | outcome [23] | outcome [24] | Potency [25] | outcome [26] | Potency [27] | outcome [28] | outcome [29] | Potency [30] | outcome [31] | outcome [32] | Potency [33] | outcome [34] | outcome [35] | outcome [36] | outcome [37] | outcome [38] | outcome [39] | outcome [40] | outcome [41] | outcome [42] | outcome [43] | outcome [44]
